Test results published in PubChem BioAssay AID651820 (National Center for Advancing Translational Sciences (NCATS), 2012).
Among all 340,000 compounds or so, about 12,000 (3.5%) were called active. Another 18% or so got no clear call; they are omitted. The call rests on the fitted dose curve; in most records, active means well fitted inhibition curve with a large enough effect; inconclusive means small, poorly fitted or top-dose-only effect, or another doubt; inactive means no such curve, though single readings can be large or run the other way. The sample as a whole holds a higher share of actives than the screen did.

Test: qHTS Assay for Inhibitors of Hepatitis C Virus (HCV)
Conditions: Huh7.5.1 HCVcc-Cre infection, luciferase reporter, 44 h; series mostly up to 41.8 µM; activity change, negative = inhibition: at the top concentration
In short: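 HCVcc-Cre virus at an moi near 0.5 was added right after compound to cells cultured 4 h from seeding (1,000 cells/well). Luciferase activity was determined 44 h later, 15 min after substrate addition at RT.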
On the % scale 0 is the no-effect control and ±100 the full control effect; potency means the concentration at half of the fitted maximal effect.

Structure (SMILES) | activity change, negative = inhibition | Potency
Cc1ccccc1Nc1nc(N)nc(COC(=O)CCC(=O)c2ccc(F)cc2)n1 | 9.47% (inactive) | 
CC(NC(=O)COC(=O)CCC(=O)c1ccc(Cl)cc1)c1ccccc1 (configuration not stated) | -14.6% (inactive) | 
COc1ccc(CN2CCC(n3nccc3NC(=O)CCCc3ccccc3)CC2)cc1C |  | 10 µM (active)
Cc1cc(Br)ccc1NC(=O)c1cnc(N2CCN(c3ccccn3)CC2)c2ccccc12 |  | 2.51 µM (active)
c1ccc(Nc2nc(-c3ccncc3)cs2)nc1 |  | 11.2 µM (active)
Cc1ccc(CN2CCC(n3nccc3NC(=O)CCCc3ccccc3)CC2)o1 | 0.657% (inactive) | 
COc1ccc(NC(=O)N(C)C[C@H]2Oc3ccc(NC(=O)C4CC4)cc3C(=O)N([C@H](C)CO)C[C@@H]2C)cc1 | -1.35% (inactive) | 
O=C(NCc1ccncc1)C(=O)NCc1ccco1 | 15% (inactive) | 
O=C(NCCN1CCN(Cc2ccccc2)CC1)c1cc2c(=O)[nH]c3ccccc3c2s1 |  | 12.6 µM (active)
O=C(O[C@@H]1[C@H](Cc2ccccc2)NS(=O)(=O)[C@H]2C[C@@H]3C=C[C@]12O3)c1ccccc1Br | 2.29% (inactive) | 
CCOc1ccc(-c2c(C)n([O-])c3c([n+]2=O)CCCC3)cc1 | 3.27% (inactive) | 
Cc1cc(NC(=O)CN2C(=O)NC(CC(C)C)C2=O)no1 (configuration not stated) | 18.5% (inactive) | 
CCOc1cc(N2CCOCC2)c(OCC)cc1NC(=O)c1cc(C)nc2ccccc12 | 1.73% (inactive) | 
CCOC(=O)c1cc(=O)c2ccc(OCc3ccccc3)cc2o1 | 23.8% (inactive) | 
CN(CC(=O)NCc1cccnc1)S(=O)(=O)c1cc(Cl)ccc1Cl | -1.4% (inactive) | 
CC1CCc2c(sc3nc4n(c(=O)c23)CCS4)C1 (configuration not stated) | -20.1% (inactive) | 
O=C(C[n+]1cc(Br)cc2ccccc21)c1ccc(F)cc1 |  | 10 µM (active)
CCOc1ccc(C(CCc2ccccc2)NC(=O)c2ccc(OC)c(OC)c2)cc1OCC (configuration not stated) |  | 10 µM (active)
Cc1nc2ccccc2c(=O)n1-c1ccc(F)c(NC(=O)c2cccs2)c1 | -0.715% (inactive) | 
COc1ccc(-c2csc(NC(=O)c3ccc(N4C(=O)CCC4=O)cc3)n2)cc1OC | -26.9% (inactive) | 
Cc1ccc(NC(=O)Cn2cnc3c(OCc4ccccc4)ncnc32)cc1C |  | inactive
CC(C)(C)c1nc(NCC2CCCO2)c2nnn(Cc3ccccc3)c2n1 (configuration not stated) | -19.2% (inactive) | 
COc1ccc(-c2c(-c3cc(OC)cc(OC)c3)n(C)c3ccc(-c4ccn[nH]4)cc23)cc1 |  | 11.2 µM (active)
Cc1cc(C)nc(SCC(=O)c2ccc(Cl)cc2)n1 |  | 2.82 µM (active)
CC(=O)NC(C)c1nc2ccccc2n1Cc1ccccc1F (configuration not stated) | 2.57% (inactive) | 

Structure (SMILES) | activity change, negative = inhibition | Potency
O=C(COC(=O)CN1C(=O)C2CCCCC2C1=O)Nc1ccc(F)c(F)c1F (configuration not stated) | 9.46% (inactive) | 
CS(=O)(=O)c1ccc(C(=O)OCC(=O)NNC(=O)COc2ccc(Cl)cc2)cc1 | 11.5% (inactive) | 
COCCN(C(=S)Nc1ccccc1OC)C1CCN(C(C)C)CC1 | -1.86% (inactive) | 
CN(C(=O)CSc1nnc(-c2ccc(C(C)(C)C)cc2)n1C)C1CCS(=O)(=O)C1 (configuration not stated) | 6.07% (inactive) | 
Cc1ccc(S(=O)(=O)N(C)C)cc1NC(=O)COC(=O)/C=C/c1cccs1 | -12.4% (inactive) | 
O=C(NCCN1CCOCC1)c1ccc2c(c1)N(Cc1ccc(Cl)cc1)CCS2 | 8.59% (inactive) | 
COc1cccc(C=CC(=O)C=CC=Cc2ccccc2)c1 | 0.583% (inactive) | 
O=C(c1ccc(Cl)s1)N(Cc1nnc(-c2ccccc2Cl)o1)C1CC1 | 0% (inactive) | 
O=C(CSc1nnc(CN2CCCC2)n1-c1ccc(F)cc1)c1ccc2c(c1)OCO2 | -6.26% (inactive) | 
O=C(COC(=O)c1ccccn1)NNC(=O)c1ccc([N+](=O)[O-])cc1 | -0.758% (inactive) | 
CCc1nnc(NS(=O)(=O)c2ccc(NC(=O)c3cccc(OC(F)(F)C(F)F)c3)cc2)s1 | 14.1% (inactive) | 
CCOc1ccccc1NC(=S)C(=C([O-])c1ccc2c(c1)OCCO2)[n+]1ccc(CC)cc1 | 6.44% (inactive) | 
Cc1ccc(S(=O)(=O)n2oc(=O)c(C3CCCCC3)c2N)cc1 | -14.1% (inactive) | 
Cc1nn(CC(=O)N2CCCCC2)c(=O)c2nn(-c3ccccc3)c(C)c12 | 9.96% (inactive) | 
COc1ccccc1NC(=O)COC(=O)CNC(=O)C1CCCCC1 | -14.3% (inactive) | 
O=C(NCc1ccccc1Cl)C1CCCO1 (configuration not stated) | 18.6% (inactive) | 
CCc1ccc(C(CNc2nc(C(F)(F)F)nc3ccccc23)N(C)C)cc1 (configuration not stated) | -21.3% (inactive) | 
COc1ccccc1N(C)S(=O)(=O)c1ccc(C(=O)NC2CCCCCC2)cc1 |  | 11.2 µM (active)
CCCCn1c(SCC(=O)NCCc2ccc(OC)c(OC)c2)nc2c1c(=O)n(C)c(=O)n2C | -4.19% (inactive) | 
COc1ccc(NC(=O)CN(C)C(=O)c2cc(-c3ccc(C)o3)nc3ccccc23)cc1 | -21.8% (inactive) | 
CN(C)CCNC(=O)Cc1ccc([N+](=O)[O-])cc1 | 5.72% (inactive) | 
CCOc1ccc(Br)cc1S(=O)(=O)N1CCC(C(=O)O)CC1 | 7.38% (inactive) | 
CN(C(=O)COC(=O)CCCc1c[nH]c2ccccc12)c1c(N)n(Cc2ccccc2)c(=O)[nH]c1=O | -6.59% (inactive) | 
O=C(NOCc1ccccc1)c1cccc([N+](=O)[O-])c1 | 3.65% (inactive) | 
CC1(C)Cc2cccc(OCC(=O)N3CCN(c4ccc([N+](=O)[O-])cc4)CC3)c2O1 |  | 10 µM (active)

Structure (SMILES) | activity change, negative = inhibition | Potency
COc1cc(C(=S)NCc2ccccc2)cc(Br)c1O | -13.2% (inactive) | 
CC(Cc1ccccc1)C(=O)N(C)Cc1ccccc1 (configuration not stated) | -10.3% (inactive) | 
COc1ccc(-c2cc(C(=O)NCCCN3CCOCC3)no2)cc1 | -3.36% (inactive) | 
CC(=O)OC1CCC2(C)C(=CCC3C4CC(=O)N(O)C(=O)C4(C)CCC32)C1 (configuration not stated) | 11.9% (inactive) | 
O=C(Nc1ccccc1C(=O)NCC1CCCO1)c1ccccc1F (configuration not stated) | 2.29% (inactive) | 
O=C(CN1CCOCC1)Nc1cccc([N+](=O)[O-])c1 | 7.8% (inactive) | 
CCCCn1c(N)c(N(CC(C)C)C(=O)CSc2ccc([N+](=O)[O-])cc2)c(=O)[nH]c1=O | 0.648% (inactive) | 
Cc1cc([N+](=O)[O-])c(=O)[nH]c1C | 20.7% (inactive) | 
Cc1csc(SCC(=O)Nc2sccc2C#N)n1 | -12.8% (inactive) | 
COCCN(C(=O)CSCc1ccc(C)cc1)c1c(N)n(CC(C)C)c(=O)[nH]c1=O | -7.8% (inactive) | 
COc1ccc(C2CC(c3cccs3)=NN2c2ccc(F)cc2)cc1OC (configuration not stated) | -5.17% (inactive) | 
Cc1ccsc1C(=O)NCCc1ccco1 | 0.166% (inactive) | 
Cn1c(/C(C#N)=C2/CCCCCN2)nc2ccccc21 | -26.8% (inactive) | 
COc1ccc(-c2cc(C(=O)N/N=C/c3cccnc3)c3ccccc3n2)c(OC)c1 | -20.3% (inactive) | 
Cn1c(=O)n(Cc2ccco2)c(=N)c2c3c(sc21)CCCC3 |  | 10 µM (active)
CCC1([N+](=O)[O-])COC(c2ccc(C)cc2)OC1 (configuration not stated) | 3.04% (inactive) | 
Nc1nonc1-n1nnc(C(=O)N/N=C/c2ccccc2O)c1CN1CCCC1 | -7.74% (inactive) | 
O=C(COC(=O)COc1cc(Cl)c(Cl)cc1Cl)NC1CC1 | 0.0616% (inactive) | 
CSc1ccccc1NC(=O)c1cnc2sc(C)cn2c1=O | -27.8% (inactive) | 
c1ccc2c(c1)CSc1sccc1C2=C1CCNCC1 |  | 15.8 µM (active)
O=C(CN1C(=O)c2ccc([N+](=O)[O-])cc2C1=O)Nc1nnc(C2CC2)s1 | 33.3% (inactive) | 
CCOc1ncccc1C(=O)OCC(=O)c1c[nH]c2ccccc12 | -3.08% (inactive) | 
COc1ccc(C(C)(C)C)cc1NC(=O)CCN1C(=O)C2CCCCC2C1=O (configuration not stated) | 2.14% (inactive) | 
COc1cc(C(=O)NCc2ccncc2)cc(Br)c1OCc1ccccc1 |  | 10 µM (active)
CCOc1cccc(C(=O)Nc2nnc(-c3cccs3)s2)c1 | 21.8% (inactive) | 

Structure (SMILES) | activity change, negative = inhibition | Potency
COc1ccc(-c2c(C)cc3oc(=O)cc(-c4ccccc4)c3c2C)cc1OC |  | 11.2 µM (active)
NC(CSC1(c2ccccc2)c2ccccc2-c2ccccc21)C(=O)O (configuration not stated) | 7.2% (inactive) | 
Cc1ccc(Br)c(NS(=O)(=O)c2cccc(C(=O)N3CCNC(=O)C3)c2)c1 | 21% (inactive) | 
O=C(c1ccc(S(=O)(=O)NCc2ccco2)cc1)N1CCN(c2ccccc2)CC1 | 1.43% (inactive) | 
CCN(CC)CCCNC(=O)Cn1cnc2sc(C)c(S(=O)(=O)N3CCN(c4ncccn4)CC3)c2c1=O | -1.55% (inactive) | 
CN1C(c2ccc(F)cc2)=CS/C1=C(/C#N)c1nnc2n1-c1ccccc1SC2 | 6.19% (inactive) | 
CCOc1ccc(NC(=O)CN(C)C(=O)CSc2ccccc2)cc1OCC | -2.17% (inactive) | 
COc1cccc(Nc2nc(N)c([N+](=O)[O-])c(NCc3ccco3)n2)c1 |  | 10 µM (active)
O=C(COC(=O)c1ccc(O)cc1O)NNC(=O)c1cccs1 | 38.1% (inactive) | 
O=C(Nc1cccc2c1CCCC2)c1ccc(F)cc1 | -21.5% (inactive) | 
CC(Sc1nnc(-c2cccs2)n1C1CC1)C(=O)NCC1CCCO1 (configuration not stated) | 20.4% (inactive) | 
CS(=O)(=O)c1sc2nc(-c3ccccc3)cc(-c3ccccc3)c2c1N | -20.9% (inactive) | 
O=C(CN1C(=O)C2C3CCC(C3)C2C1=O)Oc1ccc2ccccc2c1 (configuration not stated) | 16.3% (inactive) | 
Cc1c(Cl)cnc(NC(=O)COC(=O)C2CCCC2)c1Cl | -26.3% (inactive) | 
CN(C(=O)c1ccc(NC(=O)Cc2cccc(NC(=O)C3CCN(C(=O)c4ccccc4)CC3)c2)cc1)C1CC1 |  | 0.562 µM (active)
CCn1ccnc1CN(C)C(=O)c1cc(COc2ccc(-n3cncn3)cc2)on1 | -21% (inactive) | 
CCOc1ccc(-c2nnc3ccc(SC)nn23)cc1 | -21.9% (inactive) | 
CN(C(=O)Cn1nnc(-c2ccc(F)cc2)n1)C1CCS(=O)(=O)C1 (configuration not stated) | -3.26% (inactive) | 
O=C1c2ccccc2C(=O)c2c1cccc2N1CCN(C/C=C/c2ccccc2)CC1 |  | 11.2 µM (active)
CCOc1ccc(S(=O)(=O)N2CCC(C(=O)NCC(=O)Nc3cccc(Cl)c3C)CC2)cc1 | 5.38% (inactive) | 
Cc1cccc(-c2nc(Nc3ccc(O)cc3)c3ccccc3n2)c1 |  | 12.6 µM (active)
CC(C(=O)NC1CCCC1)N1CCN(S(=O)(=O)c2ccccc2Cl)CC1 (configuration not stated) | 9.79% (inactive) | 
